# Results from PubChem BioAssay (NCI).
# This is part of a sample that, as a whole, favours compounds with a hit. Of some 83,000 tested, about 20% had one in any assay.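 Compound tested at a single concentration for 48 hours in 96-well plates; a percent growth value below 10 was scored as active.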 Values without a mark were called inactive. Calls of active or inactive are those of the source.
# Legend:
# Assay in all cases: NCI-60 one-dose screen, 48 h (100 = growth as untreated, 0 = no growth, -100 = all killed)
# Details in all cases: 10 µM unless noted
# T-47D breast = system: T-47D breast
# BT-549 breast = system: BT-549 breast
# MDA-MB-435 melanoma = system: MDA-MB-435 melanoma
# SW-620 colon = system: SW-620 colon
# MCF7 breast = system: MCF7 breast
# HCT-116 colon = system: HCT-116 colon
# HCC-2998 colon = system: HCC-2998 colon
# KM12 colon = system: KM12 colon
SMILES,growth (T-47D breast),growth (BT-549 breast),growth (MDA-MB-435 melanoma),growth (SW-620 colon),growth (MCF7 breast),growth (HCT-116 colon),growth (HCC-2998 colon),growth (KM12 colon)
CCCCCOc1ccc(/C=N/Nc2cc(C)nc3ccc(Cl)cc23)cc1,68.6%,103%,-75.6% (active),-73.8% (active),-73.6% (active),-64.5% (active),-67.7% (active),-84.6% (active)
N#C/C(=C\c1ccccn1)c1nc2cc(Cl)ccc2s1,27.7%,33.3%,74.7%,77.5%,37.1%,55%,92.7%,96.2%
COc1cc(/C=N/NC(=O)c2cnn3c2NC(c2ccccc2)C3)ccc1Oc1ccccc1 (configuration not stated),28.6%,6.76% (active),-22.9% (active),24.9%,9.6% (active),1.82% (active),57.3%,16.6%
S=c1cc(S)c2cc(Br)ccc2[nH]1,84.5%,90.7%,95.5%,99.2%,88.7%,78.2%,102%,101%
CN1CCN(C(=O)[C@]23CCC(C)(C)C[C@H]2C2=CC[C@@H]4[C@@]5(C)C/C(=C/c6cccnc6)C(=O)C(C)(C)[C@@H]5CC[C@@]4(C)[C@]2(C)CC3)CC1,34.5%,82%,59.1%,44.6%,22.9%,20%,66.6%,55.1%
COc1ccc(/C=C2\COc3ccc(-c4ccccc4)cc3C2=O)c(OC)c1,68.1%,91.2%,119%,92.9%,76.9%,75.7%,75.4%,97.7%
CCN(Cc1ccccc1)c1ccc(C=O)cc1,78.6%,95.1%,107%,97.9%,96%,91.3%,93.7%,106%
CCOC(=O)C1=C(CCl)NC(=O)NC1c1ccc2c(c1)OCO2 (configuration not stated),31.3%,32.4%,35.7%,26.7%,9.21% (active),8.65% (active),83.1%,84.3%
CNC(=O)c1cncc(Cn2nc(C)c(NC(=O)c3ccc(COc4ccc(C(F)(F)F)cc4C)cc3)c2C)c1,29.7%,32.4%,66.6%,102%,37.5%,44.7%,77.8%,74.8%
O=C(C[n+]1cccc2ccccc21)c1ccc(O)c(O)c1,42%,65.7%,88.1%,23.8%,21.8%,5.16% (active),90.4%,100%
O=C(O)c1ccc2c(c1)C(=O)N(Cc1ccccc1)C2=O,95.8%,98.6%,106%,98.6%,95.3%,96.8%,99.2%,104%
Brc1ccc(Nc2csc(-c3ccccn3)n2)cc1,82.6%,101%,100%,71%,87.2%,88.8%,92.2%,72.7%
COc1cc(/C=N/NC(=O)c2cnn3c2NC(c2ccccc2)C3)ccc1OCc1ccccc1 (configuration not stated),8.39% (active),-6.73% (active),-28.3% (active),-1% (active),0.769% (active),-15.1% (active),32.8%,2.22% (active)
COc1cc(/C=C\c2cc(OC)c(OC)c(OC)c2)cc(N)c1OC,82.8%,75.9%,1.87% (active),75%,85.4%,79.1%,73.1%,54.9%
CCNC(=O)Oc1ccc(/C(=C(\C)c2ccccc2)c2ccc(OCCN3CCCCC3)cc2)cc1,24.1%,65.2%,65.5%,59.1%,25.8%,40.5%,84.9%,50.8%
COc1ccc(C(=O)Nc2cccc(C3CCc4c(cc(OC)c(OC)c4OC)O3)c2)cc1 (configuration not stated),15.8%,40.9%,-14.9% (active),28.8%,33.1%,23.1%,80.1%,29.4%
O=C(CCN1CCCC1)Nc1ccc2c(NCc3ccccc3)c3ccccc3nc2c1,-5.83% (active),16.8%,-5.11% (active),-20.4% (active),-5.67% (active),-15.5% (active),-37.4% (active),-2.03% (active)
N/C(=N\C(N)=N\c1nc2ccccc2s1)c1ccnc(Br)c1,54.3%,41.9%,-25.2% (active),13.5%,16.6%,20.2%,70.3%,23.9%
CCN1C(=O)N(CC)C2Nn3c(s/c(=C\c4ccc(OC)cc4)c3=O)=NC21 (configuration not stated),48.8%,62.9%,-26.9% (active),25.5%,21%,29.4%,95.7%,37.8%
O=C(NNc1nc2c(F)cccc2n2cccc12)c1cnccn1,22.8%,38%,32%,29%,10.5%,12.4%,52.9%,23.2%
O=c1c2c(c(=O)n1O)c1c3ccc[nH]c3nc1c1nc3[nH]cccc3c12,60.7%,80.9%,96.3%,62.4%,73.5%,72.7%,84.9%,97.1%
CCOC(=O)c1cc(C(=O)c2ccc(Br)cc2)n2ccc(/C=C/c3cc[n+](CC(=O)c4ccc(OC)cc4)cc3)cc12,90.1%,109%,101%,48.6%,-9.87% (active),37.7%,95.1%,99.2%
COc1cc(C2=NN(C(C)=O)C(c3cc(OC)c(OC)c(OC)c3)C2)ccc1O (configuration not stated),45.6%,23.1%,-76% (active),12.4%,8.15% (active),6.96% (active),-49.3% (active),2.51% (active)
COc1cc(OC)cc(C(=O)C[n+]2cccc3cc[nH]c32)c1,100%,102%,99%,99.8%,94.2%,97.6%,107%,101%
COc1cc2nc(-c3ccc(Cl)cc3)cc(OCCCN3CCCCC3)c2cc1OC,35.4%,40.9%,-22.5% (active),40.8%,45.8%,22.9%,67.7%,44.6%
CCN1CCN(CCNc2nccc(-c3c(-c4cccc(OC)c4)nc4occn34)n2)S1(=O)=O,76.3%,111%,52.2%,132%,86.1%,99.8%,130%,100%
N#Cc1c(NCc2ccccc2I)sc2c1CCCCC2,73.3%,102%,99.9%,97.2%,80%,90.3%,113%,96.6%
Cc1c2cc[nH]c(=O)c2c(C)c2c1[nH]c1cc(OCCN3CCN(C)CC3)ccc12,22.7%,33.3%,4.54% (active),9.61% (active),-11.6% (active),7.2% (active),35%,8.55% (active)
NC1[C@H](c2c[nH]c3ccccc23)c2c([nH]c3ccccc23)[C@H]1c1c[nH]c2ccccc12 (some centres not stated),94.9%,105%,100%,96.3%,90.8%,74.2%,97.3%,91%
